The campaign covered roughly 52,000 compounds. About 1,700 (3.3%) were called active. This is one part of a sample in which actives are shown more often than they occur. Cut-off read from the data, not from the text of the source: active = survival mostly below about 52% (no sharp cut-off); inactive = mostly above about 56%.
Each molecule was assayed on Wild type (assay: S. aureus survival, RN4220 and DeltatarO strains – OD600, teichoic acid synthesis inhibitors, primary screen (AID 463173)). Conditions: S. aureus RN4220 wild type/DeltatarO growth, OD600, 18 h, hits give low values, screened at 18.75 µg/mL (by protocol).

Compound | survival
Cc1cc(F)ccc1S(=O)(=O)Nc1ccc2oc3c(c2c1)CC(C)CC3 (configuration not stated) | -6% (active)
CCc1ccc(-c2cc(C)no2)cc1S(=O)(=O)Nc1ccc(Cl)cn1 | -1% (active)
Cc1ccc(NC(c2nnc(-c3ccccc3)o2)c2ccccc2F)c(Cl)c1 (configuration not stated) | 91% (inactive)
CCOc1ccc(-c2c(C)nn3c(C)c(C(=O)NCCN(C)C)cnc23)cc1OCC | 87% (inactive)
Cc1cc2c(cc1S(=O)(=O)CCC(=O)N1CCCCC1C)OCC(=O)N2 (configuration not stated) | 85% (inactive)
CSc1nnc2c(n1)OC(c1cccc(O)c1Cl)Nc1ccccc1-2 (configuration not stated) | 71% (inactive)
Cc1cc(C)c(NC(=O)CSc2ccnc(=O)[nH]2)c(C)c1 | 74% (inactive)
COc1ccccc1NS(=O)(=O)c1cn(C)c(C)n1 | 10% (active)
O=C(CSc1nc(=O)n(Cc2ccco2)c2c1CCC2)NCc1ccccc1 | 72% (inactive)
Cc1c(C(=O)Nc2cccc(C(F)(F)F)c2)sc2nc[nH]c(=O)c12 | 73% (inactive)
O=C(CSc1nc2cc3ccccc3cc2[nH]1)Nc1ccc(F)cc1 | 76% (inactive)
COc1ccc(S(=O)(=O)n2nc(C)c(S(=O)(=O)N3CCCCCC3)c2C)cc1C | 55% (inactive)
S=c1nc[nH]c2c1[nH]c1ccccc12 | 98% (inactive)
Cc1cc(C)cc(OCCn2c(C3CC(=O)N(c4ccccc4Cl)C3)nc3ccccc32)c1 (configuration not stated) | 97% (inactive)
O=C(O)CN1C(=O)/C(=C\c2ccccc2)SC1=S | 102% (inactive)
COC(=O)c1scc(-c2ccc(C)cc2)c1S(=O)(=O)N1CCN(c2ccc(OC)cc2)CC1 | 75% (inactive)
Cc1cccc(C(=O)NCC(c2ccc3c(c2)OCO3)N2CCN(c3ccccc3F)CC2)c1 (configuration not stated) | 70% (inactive)
COc1ccccc1Nc1c2c(nc3ccc(NC(=O)c4cccc(F)c4)cc13)CCCC2 | 35% (inactive)
O=C(COc1ccccc1)NS(=O)(=O)c1ccc(N=NN2CCOCC2)cc1 | 105% (inactive)
COCCNC(=O)C(=O)Nc1c2c(nn1-c1ccccc1)CS(=O)(=O)C2 | 76% (inactive)
O=C(Nc1ccc(Cl)c(-c2nc3ccccc3o2)c1)c1cccc2c(Cl)cccc12 | 67% (inactive)
O=C(NC1CCCC1)C(c1ccccc1)N(Cc1ccccc1F)C(=O)c1ccco1 (configuration not stated) | 118% (inactive)
CCOc1ccccc1NC(=O)NC(CC)c1c(-n2cccc2)sc2c1CCN(C)C2 (configuration not stated) | 69% (inactive)

Compound | survival
Cc1ccc(CCNC(=O)C2CCCN(Cc3nc(-c4cccc(Cl)c4)oc3C)C2)cc1 (configuration not stated) | 9% (active)
Cc1ccc2oc(=O)n(CCNC(=O)Nc3ccccc3C)c2c1 | 119% (inactive)
COC(=O)c1c(NC(=O)CS(=O)(=O)c2ccc(C)cc2)sc2c1CCCC2 | -6% (active)
O=C(CSc1nnc(CNC(=O)c2ccccc2F)n1-c1ccccc1)Nc1ccccc1F | 66% (inactive)
COc1ccc(-c2noc(CC(=O)N(C)c3ccccc3F)n2)cc1 | 84% (inactive)
CCOc1ccc(NC(=O)c2ccc(F)c(S(=O)(=O)N(CC)Cc3ccccc3)c2)cc1 | 77% (inactive)
Cc1nnc(N(Cc2ccco2)C(=O)c2cccc(C#N)c2)s1 | 108% (inactive)
COc1cc(OC)c(NC(=O)c2c(C)oc3nc(C)nc(N4CCOCC4)c23)cc1Cl | 81% (inactive)
CCCCN1CC(c2nc3ccccc3n2CCCCOc2cccc(C)c2C)CC1=O (configuration not stated) | -13% (active)
O=C(c1ccccc1)n1nc(-c2ccccc2)nc1NCc1ccc(F)cc1 | -4% (active)
COc1cccc(NCc2nnc3n2CCCCC3)c1 | 83% (inactive)
COc1cccc(N2CCN(C(=O)c3c4c(nc5ccccc35)C(=O)N(C3CCCCC3)C4)CC2)c1 | 88% (inactive)
CCOc1ccccc1NC(=O)c1ccc(F)c(S(=O)(=O)NCc2ccc3c(c2)OCO3)c1 | 63% (inactive)
Cc1cccc(CS(=O)(=O)c2ncc(Cl)c(C(=O)NCc3ccccc3)n2)c1 | 27% (inactive)
CCOc1ccc(C2Nc3c(C)cccc3-c3cc(C)nn32)cc1 (configuration not stated) | -14% (active)
CCCC(=O)NCC(c1ccc2c(c1)OCO2)N1CCN(c2ccccc2)CC1 (configuration not stated) | 92% (inactive)
Cc1csc2nc(-c3cccc(NC(=O)c4c(F)cccc4F)c3)cn12 | 121% (inactive)
CCCCCOc1ccccc1Cn1c(=O)oc2ccc(C)cc21 | 15% (active)
CC1CCN(C(=O)CSc2c3c(nc4cc(Cl)ccc24)CCCC3)CC1 | 10% (active)
O=C(c1ccco1)n1nc(-c2ccc(Cl)cc2)nc1NCc1ccccc1 | 74% (inactive)
Cc1ccc(-c2noc(CNC(=O)c3ccc(C(C)(C)C)cc3)n2)cc1 | 89% (inactive)
CCOc1ccc(CCNC(=O)Cn2ncc3c(=O)oc4ccc(C)cc4c32)cc1 | 80% (inactive)
O=S(=O)(c1cc(Cl)ccc1Cl)N1CCCC1 | 78% (inactive)

Compound | survival
Cc1ccc(NC(=O)CN2C(=O)CSc3ccc(S(=O)(=O)N4CCCC4)cc32)cc1F | 99% (inactive)
Cc1ccc(NC(=O)c2c(C)nc3sc(C(=O)Nc4ccc(F)cc4)c(N)c3c2-c2ccccc2Cl)c(C)c1 | 65% (inactive)
COc1ccc(OC)c(CNC(=O)c2ccc(-c3nc(CSc4ccccc4)c(C)o3)cc2)c1 | 129% (inactive)
O=C(/C=C/c1cn(CC(O)CN2CCc3ccccc32)c2ccccc12)c1ccc(Br)cc1 (configuration not stated) | 70% (inactive)
CCOc1ccc(NC(=O)N2CCC(CN3CCc4ccccc4C3)CC2)cc1 | -3% (active)
COc1cccc(Nc2nc3ccc(C)cc3nc2-n2nc(C)cc2C)c1 | 82% (inactive)
CCOC(=O)c1cnc2ccc(OCC)cc2c1N1CCN(c2cccc(Cl)c2)CC1 | -9% (active)
CC1(c2ccccc2)CC(C)(C)N(C(=O)c2ccccc2Cl)c2ccccc21 (configuration not stated) | -2% (active)
CCOc1cc(C(=O)Nc2ccc3nc(N4CCN(C)CC4)cc(C)c3c2)cc(OCC)c1OCC | 134% (inactive)
COc1cc(NC(=O)Nc2nnc(N3CCCCCC3)s2)cc(OC)c1 | 78% (inactive)
Cc1cc2c(cc(C(=O)OC(C(=O)NCC3CCCO3)C(C)C)n2C)o1 (configuration not stated) | 120% (inactive)
CCOC(=O)c1cc2occc2n1C(C)C(=O)OCC (configuration not stated) | 95% (inactive)
CCc1ccc(CNC(=O)C(C)n2ccc3cc(S(=O)(=O)N4CCCCCC4)ccc32)cc1 (configuration not stated) | 75% (inactive)
CCOC(=O)N1CCC(NC(=O)c2c(C)nn(-c3cccc(C)c3)c2-n2cccc2)CC1 | 85% (inactive)
CCC(=O)C1=C(c2ccc(OC)c(OC)c2)N(C(=O)CC)n2c(CC)nnc2S1 | 55% (inactive)
CCC(C)S(=O)(=O)c1oc(-c2ccc(F)cc2)nc1S(=O)(=O)c1ccc(F)cc1 (configuration not stated) | 49% (inactive)
O=C(O)CSc1nc2ccccc2nc1N1CCCCC1 | 62% (inactive)
CCc1nnc2c(N3CCN(c4cc(Cl)ccc4C)CC3)nc3ccccc3n12 | -6% (active)
CCOC(=O)c1cnc2ccc(C(=O)OC)cc2c1Nc1ccccc1CC | -1% (active)
CCc1ccc(CNC(=O)c2c(C)oc3ncnc(N4CCOCC4)c23)cc1 | 133% (inactive)
C1CCC2(C1)OCC1(CO2)COC2(CCCC2)OC1 | 111% (inactive)
CCOC(=O)c1ccccc1NC(=O)NCc1cccn1Cc1ccc(F)cc1 | 84% (inactive)
CCOc1ccc(Nc2nn(-c3ccc(OC(F)(F)F)cc3)nc2C(C)=O)cc1 | 123% (inactive)

Compound | survival
COc1cccc(NC(=O)Cn2c(=O)n(CCc3cccc(C)c3)c(=O)c3ccccc32)c1 | 82% (inactive)
CCc1ccc(NS(=O)(=O)c2ccc(C(=O)N(C)C)s2)cc1 | 64% (inactive)
CCCCSc1ncnc2c1c(-c1ccccc1)cn2-c1cccc(F)c1 | 84% (inactive)
Fc1cccc(Cl)c1CNc1n[nH]c(-c2ccco2)n1 | 83% (inactive)
Cc1ccc(/C=C/c2nc3ccccc3n2S(=O)(=O)c2ccc(Br)cc2)cc1 | 70% (inactive)
Cc1ccc(CNC(=O)CSCc2ccc(F)cc2)cc1 | 101% (inactive)
CC(C)CCOc1ccccc1Cn1c(=O)sc2ccccc21 | -1% (active)
CN(C)c1ccc(CNC(=O)CN2C(=O)CCn3nc(-c4cn(C)c5ccccc45)cc32)cc1 | 53% (inactive)
Cc1cc(-n2c(C)nc3ccccc3c2=O)ccc1NC(=O)C(F)(F)F | 69% (inactive)
O=C(CC1N=C2c3ccccc3N=C(SCC(=O)Nc3ccc(F)cc3)N2C1=O)NCc1ccc2c(c1)OCO2 (configuration not stated) | 80% (inactive)
CC1CCN(c2ncnc3c2c(-c2ccccc2)cn3-c2ccc(Br)cc2)CC1 | 72% (inactive)
CCc1nc2ccccc2n1CCCCOc1ccc(C)cc1 | 1% (active)
COc1cccc(NC(=O)CSc2nc3ccccc3nc2N2CCOCC2)c1 | 67% (inactive)
O=C(CSc1nc2ccccc2nc1Cc1ccc(Cl)cc1)NCCc1ccccc1 | 69% (inactive)
CCCN(c1ccc(C(C)C)cc1)S(=O)(=O)c1ccc2c(c1)oc(=O)n2CC(=O)OCC | 73% (inactive)
CCC(C)(C)n1nnnc1C(c1ccccc1OC)N1CCN(C(=O)c2ccco2)CC1 (configuration not stated) | 105% (inactive)
Cc1cccc(C)c1OCCn1c(C2CC(=O)N(Cc3ccc(F)cc3)C2)nc2ccccc21 (configuration not stated) | -4% (active)
Cc1c(Cl)cccc1NC(=O)c1ccc2c(c1)nnn2C1CCCC1 | 120% (inactive)
COc1cc(Nc2nc(-c3ccc(OC)c(OC)c3)nc3ccccc23)cc(OC)c1 | 0% (active)
Cc1ccc(-c2nc3ccc(Cl)cn3c2Nc2ccc3c(c2)OCCO3)o1 | 88% (inactive)
CCOC(=O)C1CCC(CN(Cc2ccc(Cl)cc2)S(=O)(=O)c2cccc(Cl)c2C)CC1 (configuration not stated) | 82% (inactive)
CCOc1ccccc1NC(=O)C(CC)n1c(C(=O)OC)cc2occc21 (configuration not stated) | 0% (active)
CC(=O)c1ccc(NC(=O)Cn2nc(C(F)(F)F)c3c2CCC3)cc1 | 66% (inactive)
